# High-throughput results from PubChem.
# Mtb BioA inh: BioA (M. tuberculosis) enzyme inhibition | purified M. tuberculosis BioA enzyme, plate reader | inhibition, % at 9.99 µM | 360,000 tested, 0.096% active | AID 602481; in the data active = inhibition above about 40%
# TcdB GH inh: inhibitors of Clostridioides difficile toxin B glycohydrolase | P18177 | 350,000 tested, 0.24% active | inhibition, % at 9.99 µM | TcdB glycohydrolase enzymatic assay, plate reader; in the data active = inhibition above about 10%
# Y pestis TopoI: inhibitors of Yersinia pestis topoisomerase I; AID 504884; 360,000 tested, 0.064% active; Y. pestis Topo-I cleavage product accumulation, plate reader; activity, % at 10 µM; in the data active = activity above about 50%, passing the limit was not always enough
# * hit, by the source's call; x = no result given; ! = not confirmed by another sample. A selection: hits, their analogues and other compounds. The true share with any hit is near 0.32%.
SMILES,Mtb BioA inh,TcdB GH inh,Y pestis TopoI
COc1ccc(/C=N/N=C2/NC(=O)C(CC(=O)NC(N)=O)S2)cc1 (stereo not drawn),-1,11*,-3
CC(=O)Nc1cc(-c2ccc(F)cc2)[nH]n1,x,11*,0
O=C(Nc1nnc(-c2ccco2)o1)C1CC1,0,10*,-2
O=C(O)c1cc(NS(=O)(=O)c2ccc(NC3CCCCC3)c([N+](=O)[O-])c2)cc(C(=O)O)c1,x,13*,1
COc1cccc(S(=O)(=O)Nc2ccc3c(c2)C(=O)N(C)[C@@H]2CC[C@H](CC(=O)O)O[C@H]2CO3)c1,1,x,x
COc1cc2oc3ccc(C#Cc4ccc(N)cc4)cc3c(=O)c2cc1OC,-1,1,-13
O=C1NC(Cc2ccccc2)c2nc3cc(F)c(F)cc3c(=O)n2-c2cc3ccccc3cc21 (stereo not drawn),-1,1,-6
O=C(C[C@@H]1C=C[C@@H](NC(=O)Nc2cc(F)ccc2F)[C@H](CO)O1)NCc1ccc2c(c1)OCO2,-1,1,x
O=C1c2oc3ccccc3c(=O)c2C(c2cccs2)N1CCCN1CCOCC1 (stereo not drawn),18,x,0
Cc1ccc(Cc2c(-c3ccc(Cl)cc3)nc3ccc(Cl)cn23)cc1,-1,-2,20
O=C(NCc1ccccc1)[C@@H]1CCCN1C(=O)[C@@H]1CCCN1C(=O)c1cccs1,x,12*,x
CNC(=O)N(O)C1N(/N=C/c2cccs2)C(=S)SC1(C)C (stereo not drawn),x,10*,-2
COC(=O)C[C@H]1C[C@H]2c3cc(NC(=O)c4ccc5c(c4)OCO5)ccc3O[C@H]2[C@@H](CO)O1,3,1,x
CC(=O)Nc1ccc(O)cc1,0,25*,0
O=C(N/N=C/c1ccncc1)NC12CC3CC(CC(C3)C1)C2,2,2,-1
CC(C)NC(=O)N1CC[C@@H]2[C@H]1c1cc(-c3ccc(F)cc3)ccc1N(C)[C@@H]2CO,x,0,x
COc1ccc(NC(=O)c2cc(S(=O)(=O)N3CCc4ccccc43)cn2C)c(OC)c1,-1,x,33
CCOC(=O)c1ccc(-n2c(CCC(=O)O)ccc2-c2ccc(F)cc2)cc1,2,17*,8
O=C1N=c2ccccc2=C1c1sc(=S)n(-c2ccc(O)cc2)c1O,-1,2,-32
O=C(C[C@@H]1C[C@H]2c3cc(NS(=O)(=O)c4ccc(F)cc4)ccc3O[C@H]2[C@@H](CO)O1)NCc1ccncc1,0,1,x
CC(C)(/C=N/O)N(O)C=C1C=CC(=O)C=C1,0,5,5
COC(=O)c1ccc(-n2c(CCC(=O)O)ccc2-c2ccc(C)cc2)cc1,6,x,2
Cc1noc(C)c1S(=O)(=O)N(C)C[C@@H]1Oc2ccc(NC(=O)CCCCCC(=O)Nc3ccccc3N)cc2CC(=O)N([C@@H](C)CO)C[C@@H]1C,x,0,x
CO[C@@H]1CN(C)C(=O)c2ccc(NC(=O)Cc3ccccc3)cc2OC[C@@H](C)N(CC2CC2)C[C@@H]1C,0,-1,x
COc1ccc(CC(=O)OCC(=O)N2c3ccccc3CC2C)cc1OC (stereo not drawn),0,0,5
SMILES,Mtb BioA inh,TcdB GH inh,Y pestis TopoI
O=C(OCc1ccccc1)N1CCC2CC1c1cc(Cl)ccc12 (stereo not drawn),0,0,-7
CC(=O)Nc1ccc(C)cc1,-1,0,-6
CCOC(=O)C(=O)NNc1ccc(Cl)cc1,x,47*,-1
CCN1[C@H](C(=O)NCc2ccccc2)[C@@H](CO)[C@@H]2Cn3c(ccc(-c4ccncc4)c3=O)[C@@H]21,-1,2,x
O=C(C[C@@H]1C[C@@H]2c3cc(NC(=O)Nc4ccccc4)ccc3O[C@@H]2[C@H](CO)O1)NCc1ccccc1,-2,4,x
COc1cc2nc3n(c(=O)c2cc1OC)-c1cc2ccccc2cc1C(=O)NC3Cc1ccccc1 (stereo not drawn),0,-2,65*
CC(C)Cc1cc(C(=O)N2CCCC(CO)(Cc3ccc(F)cc3)C2)no1 (stereo not drawn),x,11*,20
CO[C@H]1CN(C)C(=O)c2ccc(NC(=O)c3ccc(F)cc3)cc2OC[C@H](C)N(C(=O)c2ccc(F)cc2)C[C@@H]1C,1,-3,x
CC(=O)c1cccc(NC(=O)CCc2nnc3ccc(N4CCN(C)CC4)nn23)c1,-2,1,4
CN(CCN1CCOCC1)C(=O)CC1C(=O)NCCN1Cc1ccccc1C(F)(F)F (stereo not drawn),-4,19*,-5
ClCC(CNCc1ccccc1)c1ccccc1 (stereo not drawn),-2,12*,8
Cc1ccc(C(=O)NCCc2cccc(Cl)c2)cc1[N+](=O)[O-],x,-1,12
CO[C@H]1CN(C)C(=O)c2cc(NC(=O)c3ccccc3)ccc2OC[C@H](C)N(C(=O)C2CC2)C[C@@H]1C,-1,2,x
CN(C)C(=O)[C@H]1[C@H](CO)[C@H]2Cn3c(ccc(-c4ccncc4)c3=O)[C@@H]1N2CC1CC1,1,0,x
O=C(NCC(F)(F)F)[C@H]1[C@H](CO)[C@H]2Cn3c(cccc3=O)[C@@H]1N2C(=O)C1CCCC1,-1,0,x
O=C1CNC[C@H]2[C@H](c3ccc(C4=CCCC4)cc3)[C@@H](CO)N12,x,0,x
CC(C)NC(=O)Nc1ccc2c(c1)CC(=O)N([C@H](C)CO)C[C@@H](C)[C@H](CN(C)CC1CCCCC1)O2,0,1,x
CO[C@H]1CN(C)C(=O)c2cc(NC(=O)c3ccccc3)ccc2OC[C@H](C)N(CC2CC2)C[C@H]1C,0,x,x
Cc1cc(N/N=C/c2cccc(Br)c2)nc2ccccc12,-1,x,4
O=C(NCc1cccnc1)c1cc(C2CCCCN2S(=O)(=O)c2cccc3cccnc23)on1 (stereo not drawn),2,10*,15
O=C(CC1C(=O)NCCN1Cc1ccccc1C(F)(F)F)NCCN1CCOCC1 (stereo not drawn),-3,0,1
O=C(O)c1cc(NS(=O)(=O)c2ccc(NCc3ccccc3)c([N+](=O)[O-])c2)cc(C(=O)O)c1,-1,-4,-1
Clc1ccc(COC(Cn2ccnc2)c2ccc(Cl)cc2Cl)c(Cl)c1 (stereo not drawn),-5,1,60*!
C=CCOc1ccc(CNc2ccc3[nH]c(=O)[nH]c3c2)cc1OC,x,-1,-8
O=C(Nc1ccccc1)N1CCCCN2[C@H](CO)[C@H](c3ccc(C#Cc4cccnc4)cc3)[C@H]2C1,5,0,x
SMILES,Mtb BioA inh,TcdB GH inh,Y pestis TopoI
CO[C@H]1CN(C)C(=O)c2ccc(NC(C)=O)cc2OC[C@H](C)N(C(=O)CN2CCOCC2)C[C@H]1C,0,0,x
CN(C)C(=O)[C@@H]1[C@@H](CO)[C@@H]2Cn3c(ccc(C4=CCCC4)c3=O)[C@H]1N2CCC(F)(F)F,x,0,x
COCC(=O)N1CC[C@@H]2[C@H]1c1cc(-c3ccc(F)cc3)ccc1N(C)[C@H]2CO,13,15*,x
C[C@H](CO)N1C[C@H](C)[C@H](CN(C)Cc2ccc(C(=O)O)cc2)Oc2ccc(NC(=O)Nc3ccccc3)cc2C1=O,-1,1,x
COc1cc2c(cc1OC)C1=NC(=O)CN1C(SCc1ccccc1C)=N2,-1,x,42
COc1ccc(C#Cc2cnc3c(c2)C(=O)N([C@@H](C)CO)C[C@H](C)[C@@H](CN(C)C(=O)CN(C)C)O3)cc1,0,1,x
COc1cc2c(cc1O)CC[n+]1cc3c(OC)c(OC)ccc3cc1-2,3,13*,-8
